Laboratory results as given in PubChem BioAssay (NCATS).
Results filed as inconclusive are left out. Active and inactive are the calls of the source. Calls follow the shape of the dose curve; as a rule, active = well fitted curve in the direction sought with a large enough effect; inconclusive = small, poorly fitted or top-dose-only effect, or another doubt; inactive = no such curve, though single readings can be large; an effect the other way counts as inactive or inconclusive.

Molecular target: Cytochrome P450 3A4 (Homo sapiens) (UniProt P08684)
Sequence (P08684 whole entry, looked up): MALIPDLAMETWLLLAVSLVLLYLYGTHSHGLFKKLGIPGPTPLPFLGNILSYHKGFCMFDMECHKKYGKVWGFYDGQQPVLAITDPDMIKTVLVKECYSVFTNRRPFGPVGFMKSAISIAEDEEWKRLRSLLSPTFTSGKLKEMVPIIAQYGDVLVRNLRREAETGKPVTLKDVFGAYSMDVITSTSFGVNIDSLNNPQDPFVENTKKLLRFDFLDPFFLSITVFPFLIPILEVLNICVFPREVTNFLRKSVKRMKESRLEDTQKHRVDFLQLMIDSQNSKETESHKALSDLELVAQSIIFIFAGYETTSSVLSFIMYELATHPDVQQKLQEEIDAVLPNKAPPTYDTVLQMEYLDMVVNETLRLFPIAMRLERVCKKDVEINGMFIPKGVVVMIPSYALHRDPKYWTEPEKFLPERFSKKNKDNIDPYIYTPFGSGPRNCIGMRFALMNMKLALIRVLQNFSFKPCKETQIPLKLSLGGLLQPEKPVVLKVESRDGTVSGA
Assay: qHTS Assay for Activators of Cytochrome P450 3A4 (AID 885); also: nearly all actives have a fitted effect of over 65% in size
Details: recombinant CYP3A4, Luciferin-PPXE luminescence, 60 min; series mostly up to 57.1 µM
In short: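 20nM CYP3A4 + 25uM Luciferin-PPXE (=KM), 200mM KPO4; cpd 10 min RT; NADPH regen, 60 min RT; stop w/ detection buffer, 20 min; luminescence. Normalized to 57 uM ketoconazole.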

SMILES	outcome
CCN(CC)CCOC(=O)C1(C2CCCCC2)CCCCC1	inactive
Oc1cccc(O)c1	inactive
CCN(CC)C(C)CN1c2ccccc2Sc2ccccc21 (stereo unspecified)	inactive
Cc1cc(N)c2ccccc2[n+]1CCCCCCCCCC[n+]1c(C)cc(N)c2ccccc21	inactive

Test system: not listed separately
Assay: Confirmation and Secondary Assay for Modulators of Hemoglobin Beta Chain Splicing at IVS2 654 locus (AID 910);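 also: HeLa cells stably carrying EGFP split by mutant beta-globin IVS2-654 intron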
Details: HeLa EGFP-654 splicing reporter, GFP fluorescence, 48 h; series mostly up to 46.1 µM
In short: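 HeLa cells stably expressing EGFP interrupted by β-globin IVS2-654 intron, seeded overnight in Opti-MEM/2% FCS, then treated 2 days at 37 °C. Restored splicing read as total peak GFP intensity per well by laser scanning cytometry (488 nm excitation, 500–520 nm emission); 500 nM antisense PNA as control.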

SMILES	outcome
O=C1c2c(O)cccc2Cc2cccc(O)c21	inactive
CCN(CC)CCOC(=O)C1(C2CCCCC2)CCCCC1	inactive
CC1=C(CC(=O)O)c2cc(F)ccc2/C1=C\c1ccc(S(C)=O)cc1 (stereo unspecified)	inactive
CN(C)CCCN1c2ccccc2Sc2ccc(Cl)cc21	inactive
Oc1cccc(O)c1	inactive
CSc1ccc2c(c1)N(CCC1CCCCN1C)c1ccccc1S2 (stereo unspecified)	inactive
NS(=O)(=O)c1cc2c(cc1C(F)(F)F)NC(Cc1ccccc1)NS2(=O)=O (stereo unspecified)	inactive
CC(C)(C(=O)O)c1ccc(C(O)CCCN2CCC(C(O)(c3ccccc3)c3ccccc3)CC2)cc1 (stereo unspecified)	inactive
CSc1ccc2c(c1)C(N1CCN(C)CC1)Cc1ccccc1S2 (stereo unspecified)	inactive
NC(=O)N/N=C/c1ccc([N+](=O)[O-])o1	inactive
Cn1cc[nH]c1=S	inactive
CNCC(O)c1ccc(O)c(O)c1 (stereo unspecified)	inactive
CCN(CC)C(C)CN1c2ccccc2Sc2ccccc21 (stereo unspecified)	inactive
CN1CCOC(c2ccccc2)c2ccccc2C1 (stereo unspecified)	inactive
COC(=O)C1=C(C)NC(C)=C(C(=O)OC)C1c1ccccc1[N+](=O)[O-]	inactive
OCCN1CCN(CCCN2c3ccccc3Sc3ccc(Cl)cc32)CC1	inactive
CNCCC(Oc1ccc(C(F)(F)F)cc1)c1ccccc1 (stereo unspecified)	inactive
Cc1cc(N)c2ccccc2[n+]1CCCCCCCCCC[n+]1c(C)cc(N)c2ccccc21	inactive
COc1ccc(Cl)cc1C(=O)NCCc1ccc(S(=O)(=O)NC(=O)NC2CCCCC2)cc1	inactive

Test system: not listed separately
Assay: qHTS Assay for Identification of Small Molecule Agonists for Thrombopoietin (TPO) Signaling Pathway (AID 917)
Details: TPO signaling pathway reporter cells, agonist qHTS, stimulated with TPO at its EC50; series mostly up to 38.5 µM
In short: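 Murine Ba/F3 cells expressing human TPO receptor and GPIIb-promoter luciferase, IL-3-starved overnight, given compound plus TPO at 26 pM (EC50). After 24 h at 37 C, 5% CO2, luminescence read.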

SMILES	outcome
CCCn1cnc2c1c(=O)n(CCCCC(C)=O)c(=O)n2C	inactive
CC1=C(CC(=O)O)c2cc(F)ccc2/C1=C\c1ccc(S(C)=O)cc1 (stereo unspecified)	inactive
C[C@]12CC[C@@H]3c4ccc(O)cc4CC[C@H]3[C@@H]1CCC2=O	inactive
N=c1c[n+](N2CCOCC2)[n-]o1	inactive
CC(C)NC[C@H](O)c1ccc(O)c(O)c1	inactive
CCCCCCCCCCCCCCCC(=O)NCCO	inactive
NC1CCN(c2cccc(Cl)n2)CC1	inactive
COc1ccc(Cl)cc1C(=O)NCCc1ccc(S(=O)(=O)NC(=O)NC2CCCCC2)cc1	inactive
